Test results reported in PubChem BioAssay AID2685 (National Center for Advancing Translational Sciences (NCATS), 2010).
The campaign covered roughly 320,000 compounds. About 2,100 (0.66%) were called active. Roughly 53% stayed inconclusive and do not appear here. Calls come from the whole dose curve; as a rule, active = well fitted inhibition curve with a large enough effect in the signal ratio, with a control signal flat (not every such curve was filed as active); inconclusive = small, poorly fitted or top-dose-only effect, or effect the other way, or a change in a side signal; inactive = flat fitted curve, though single readings scatter; the % refers to the signal ratio. What follows is part of a selection rich in actives, with near analogues and random picks from the rest.

Experiment: qHTS Assay for Lipid Storage Modulators in Drosophila S3 Cells;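 for cell number change: cells counted by Cell Tracker Red CMTPX staining in the red channel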; for lipid storage change, negative = inhibition: % is set by controls: 0 for no effect and ±100 for the full control effect
Conditions: BODIPY lipid droplet fluorescence, 18-24 h, cells fed with added oleic acid; cell number change: measured here: cell count max response; series mostly up to 46.1 µM; lipid storage change, negative = inhibition: at the top concentration
In short: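 Laser-scanning cytometry quantifies lipid droplet accumulation (500–530 nm total intensity; droplet/cell object ratio) in oleic acid-fed (400 uM added) Drosophila S3 cells treated with a concentration series. 20 uM Triacsin C defined 100% inhibition.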
Potency is the fitted concentration of half-maximal effect.

Row | SMILES | outcome | lipid storage change, negative = inhibition | cell number change | Potency
1 | Cn1c(SCc2cc(=O)[nH]c(C(C)(C)C)n2)nnc1C(F)(F)F |  | 10.1% (inactive) | -1.02% | 
2 | Cc1ccc(-c2c(C(=O)Nc3ccccc3C)c(C)[nH]c(=S)c2C#N)o1 |  | -6.96% (inactive) | 5.19% | 
3 | COCCn1c(SCC(=O)Nc2cc(C)cc(C)c2)nc2ccccc2c1=O |  |  | -20.8% | 2.06 µM (active)
4 | Cc1cc(C)c(C)c(OCCN2CCOCC2)c1 | inactive |  | -23.8% | 
5 | O=C(CSc1nnnn1C1CCCC1)NCc1ccc2c(c1)OCO2 | inactive |  |  | 
6 | CCOc1ccc(C(=O)Nc2ccccc2-c2ccccc2)cc1Cl | inactive |  | -2.51% | 
7 | Cc1cccc(N2CC3=C(C2=O)C(c2ccccc2)NC(=O)N3C)c1 (stereo not given) | inactive |  | 28.8% | 
8 | C=CCn1c(CCNC(=O)c2ccc(Cl)c(Cl)c2)nnc1SCCOc1ccc(OC)cc1 |  | 2.78% (inactive) | -3.68% | 
9 | CN(C)c1ccc(-c2ccc3c(=O)c4ccccc4n(C)c3c2)cn1 |  |  | -7.49% | 23.1 µM (active)
10 | CCOC(=O)c1cc(C)sc1NC(=O)CN1CCN(C(=O)c2ccco2)CC1 | inactive |  | 16.2% | 
11 | O=C(COC(=O)Cn1cnc2ccccc21)NCc1ccc(F)cc1 |  | 6.01% (inactive) | 21.3% | 
12 | CCOC(=O)N1CCN(C(=O)CSc2ccccc2)CC1 | inactive |  |  | 
13 | O=C(Nc1cccc2ncccc12)c1ccc(-c2ccc(Br)cc2)o1 |  | -6.65% (inactive) | -12.1% | 
14 | O=C(CC1C(=O)NCCN1Cc1cccc(C(F)(F)F)c1)NC1CCCCCC1 (stereo not given) |  |  | 13.5% | 5.17 µM (active)
15 | COc1cccc(CNC(=O)COC(=O)c2nc(Cl)c(Cl)c(Cl)c2Cl)c1 |  |  | -29.4% | 14.6 µM (active)
16 | Cc1ccc(S(=O)(=O)N2CC(=O)Nc3ccccc32)c(C)c1NS(C)(=O)=O | inactive |  | -8.89% | 
17 | O=C1C(Cl)=C(N2CCOCC2)C(=O)N1c1ccccc1F | inactive |  | -18.5% | 
18 | COc1ccccc1NC(=O)CCc1c(C)[nH]c(=O)c(C#N)c1C |  | -20.9% (inactive) | 16.5% | 
19 | CN1/C(=C/c2cccc[n+]2CCO)Sc2ccccc21 |  | -13.9% (inactive) | 0.676% | 
20 | COCCn1c(SCC(=O)NNC(=O)c2ccccc2)nc2ccccc2c1=O |  | 1.17% (inactive) | 22% | 
21 | COc1cccc(CNC(=O)CCC(=O)N2Cc3cccc(OC)c3Oc3ncccc32)c1OC |  | -20.7% (inactive) |  | 
22 | COc1ccc(Nc2nc(Cl)nc(Nc3ccc(OC)cc3OC)n2)c(OC)c1 |  | -9.46% (inactive) | -11.9% | 
23 | Cc1cccc(NC(=O)c2ccc(NCCc3ccccc3)c([N+](=O)[O-])c2)c1 |  |  | 11.4% | 16.4 µM (active)
24 | COc1ccc(C(c2c(NC(=O)c3ccco3)sc(C)c2C)N2CCOCC2)cc1OC (stereo not given) |  | 8.2% (inactive) | -1.23% | 
25 | CC(NC(=O)CC1Nc2ccccc2NC1=O)c1ccccc1 (stereo not given) | inactive |  |  | 

Row | SMILES | outcome | lipid storage change, negative = inhibition | cell number change | Potency
26 | NC(=O)CCCc1nc(-c2ccccc2Cl)no1 |  | -1.99% (inactive) | -20.4% | 
27 | CCOC(=O)N1CCN(CC(O)COc2ccccc2C(C)C)CC1 (stereo not given) |  | -5.66% (inactive) | -2.25% | 
28 | O=C(CCl)Nc1ccc(N=Nc2ccccc2)cc1 |  |  | -14.8% | 5.8 µM (active)
29 | O=C(NS(=O)(=O)Oc1cccc(Cl)c1Cl)OC[C@@H]1CCCN2CCCCC12 (stereo not given in full) |  | -4.86% (inactive) | -10.2% | 
30 | O=C(CCCCCn1c(=O)[nH]c2ccsc2c1=O)N1CCCCC1 |  | -10% (inactive) | -7.73% | 
31 | Cc1ccc(-c2nn(CC(=O)O)c(=O)c3ccccc23)cc1 |  | 4.71% (inactive) | -4.34% | 
32 | COc1ccc(NS(=O)(=O)c2cc(NC(=O)Cc3c(F)cccc3Cl)ccc2OC)cc1 |  | 6.88% (inactive) | -6.83% | 
33 | CCn1cc(CN2CCC(n3nccc3NC(=O)c3ccc(OC)cc3)CC2)cn1 |  | 3.07% (inactive) | -5.94% | 
34 | O=C(Nc1ccc(Cl)cc1)Nc1nnc(Cc2ccc([N+](=O)[O-])cc2)s1 |  | 7.97% (inactive) | 3.06% | 
35 | Cc1cc(NC(=O)C(C)SCC(=O)OC(C)C(=O)Nc2ccccc2C)no1 (stereo not given) |  | 27.6% (inactive) | 31.1% | 
36 | COc1ccc(C(=O)N2CCCC2)cc1S(=O)(=O)N1CCOCC1 |  |  | 9.79% | 7.31 µM (active)
37 | CCCCc1c(O)nc(SCC(=O)c2ccccc2)n(-c2ccccc2OC)c1=O | inactive |  | 11.3% | 
38 | CC(=O)NC(=S)Nc1ccc(NC(=S)NC(=O)/C=C/c2ccco2)cc1 |  | 8.43% (inactive) | 15.8% | 
39 | O=C(Nc1cccc(C(F)(F)F)c1)c1cccnc1NCCO |  |  | 17.5% | 9.2 µM (active)
40 | CCOC(=O)c1nc(C)n(-c2ccc(Cl)cc2Cl)n1 | inactive |  |  | 
41 | Nc1c(O)ccc2c1C(=O)c1ccccc1C2=O |  | -9.3% (inactive) | -17.1% | 
42 | COc1ccc(-c2csc(NC(=O)CN3C(=O)NC4(CCCC4)C3=O)n2)c(OC)c1 |  |  |  | 6.51 µM (active)
43 | CN(C)S(=O)(=O)Nc1cc(Cl)cc(Cl)c1 |  |  | -41.2% | 18.4 µM (active)
44 | O=C(CCC(=O)Nc1ccccc1Cl)NNC(=O)c1ccco1 |  | 2.6% (inactive) | 11.4% | 
45 | Cc1ccccc1NC(=O)CCC(=O)OCCCC(F)(F)C(F)(F)F |  | 20.7% (inactive) | 12.7% | 
46 | O=C(CS(=O)(=O)c1c[nH]c2ccccc12)Nc1ccc(F)cc1 |  | -0.0934% (inactive) | 1.05% | 
47 | CSc1ccccc1NC(=O)CN(c1cccc(C)c1)S(C)(=O)=O |  | 11.7% (inactive) | -13.7% | 
48 | Cn1c(=O)c2c(nc(NCCCO)n2Cc2cccc(Br)c2)n(C)c1=O | inactive |  |  | 
49 | O=c1[nH]c(/C=C/c2ccccc2F)nc2ccccc12 | inactive |  |  | 
